We go through eight compounds from PubChem BioAssay (Tox21).

SMILES strings stand for the structures. Several values for one entry are separate records, joined by “and”; a condition that tells them apart may be missing. Equal entries are not always repeated. Inconclusive results are not listed. The source holds several records for some structures; these can differ, active in one and inactive in another. Activity calls are given as the source filed them. Unless noted, the call rests on the fitted dose curve; in most records, active means well fitted curve in the direction sought with a large enough effect in the repeat runs; inconclusive means weak or mixed curves; inactive means no such curve, though single readings can be large; an effect the other way counts as inactive or inconclusive.

The nature of experiment [1]: qHTS assay for small molecule agonists of the p53 signaling pathway (AID 651631; calls by dose curve; further: nearly all actives have a fitted effect of over 15% in size). The essentials: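 Agonist mode screen using a stably integrated beta-lactamase gene under p53 response elements in HCT-116 cells. Compound exposure lasts 16 h at 37 °C; fluorescence intensity is measured following 2 h FRET substrate loading.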
In general terms: In qHTS, concentration-response curves come from the screen itself.

Experiment [2] in a line: qHTS assay for small molecule agonists of the p53 signaling pathway - cell viability (AID 651633; calls by dose curve;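 further: p53RE-bla HCT reporter cells with a stable beta-lactamase p53 reporter; series mostly up to about 83 µM; nearly all actives have a fitted effect of over 30% in size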). The essentials:
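p53RE-bla cells were treated with compound for 16 hours at 37 C. Cytotoxicity was then measured as CellTiter-Glo luminescence after 30 min at room temperature.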

A short description of experiment [3]: qHTS assay for small molecules that induce genotoxicity in human embryonic kidney cells expressing luciferase-tagged ATAD5 - cell viability (AID 651634; calls by dose curve; further: nearly all actives have a fitted effect of over 25% in size; further: potency means the concentration at half of the fitted maximal effect). The essentials: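 Fluorescence from CellTiter-Fluor, reporting protease activity within live cells, served as the viability read-out. HEK293T cells carrying luciferase-tagged ATAD5 had been treated with compound for 15.5 hr at 37C.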

The nature of experiment [4]: qHTS assay for small molecule disruptors of the mitochondrial membrane potential (AID 720635). Further: potency means the concentration at half of the fitted maximal effect. An outline of the steps:
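HepG2 cells exposed to compound 1 hr at 37C, then Mito-MPS dye 30 min. Ratio read of aggregate (540/590 nm) versus monomer (490/535 nm) fluorescence.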

A short description of experiment [5]: qHTS assay to test for compound auto fluorescence at 590 nm (red) in HepG2 cells (AID 720674). An outline of the steps: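 HepG2 cells, 2,000 per well in MEM with 10% FBS, attached overnight at 37 C, then got 23 nL compound or DMSO. After 1 hr at 37 C, 5% CO2, red fluorescence was read at 540/590 nm against Rose Bengal sodium as reference.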
Experiment [6] is described as follows: qHTS assay to test for compound auto fluorescence at 535 nm (green) in HepG2 cells (AID 720675).
Experiment [7] can be described thus: qHTS assay to test for compound auto fluorescence at 460 nm (blue) in HEK293 cells (AID 720678). An outline of the steps: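 Blue-channel (Ex/Em 405/460 nm) intensity measured in HEK293 cultures after overnight compound exposure at 37C; signal expressed relative to triamterene. Cells plated 2,000 per well in 10% dialyzed FBS medium and allowed 4-5 hr to attach.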

A short description of experiment [8]: qHTS assay to test for compound auto fluorescence at 590 nm (red) in HEK293 cells (AID 720679). An outline of the steps: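 Red-channel autofluorescence (Ex/Em 540/590 nm; Rose Bengal sodium reference) was measured after overnight 37C, 5% CO2 exposure of attached HEK293 cells, 2,000 per well in medium with 10% dialyzed FBS.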
Experiment [9] can be described thus: qHTS assay to test for compound auto fluorescence at 535 nm (green) in HEK293 cells (AID 720680).
Experiment [10] is described as follows: qHTS assay to test for compound auto fluorescence at 460 nm (blue) in HEK293 cell free culture (AID 720681). The essentials: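 Compounds were added to cell-free DMEM with 10% FBS and fluorescence read directly. The blue channel used 405 nm excitation and 460 nm emission, with triamterene as the reference fluorophore.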
The nature of experiment [11]: qHTS assay to test for compound auto fluorescence at 535 nm (green) in HEK293 cell free culture (AID 720682). The essentials:
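No cells present: wells hold DMEM supplemented with 10% FBS, into which compound or vehicle is pinned. Green emission is then recorded (485 nm excitation, 535 nm emission) and scaled to fluorescein.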

Experiment [12] in a line: qHTS assay to test for compound auto fluorescence at 590 nm (red) in HEK293 cell free culture (AID 720683). The essentials: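 Cell-free wells of DMEM with 10% FBS received compound, and intrinsic fluorescence was read at excitation/emission 540/590 nm. Values expressed as equivalence to Rose Bengal sodium.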
Experiment [13] in a line: qHTS assay to test for compound auto fluorescence at 590 nm (red) in HepG2 cell free culture (AID 720684). An outline of the steps: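 Compound was pinned into wells holding MEM with 10% FBS and no cells, and red fluorescence was read at Ex/Em 540/590 nm. Signal is expressed as auto fluorescence equivalency relative to Rose Bengal sodium.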
Experiment [14] can be described thus: qHTS assay to test for compound auto fluorescence at 460 nm (blue) in HepG2 cell free culture (AID 720685). The essentials: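 Compound (23 nL) or DMSO pinned into cell-free MEM with 10% FBS; blue fluorescence read at 405/460 nm excitation/emission, expressed as auto-fluorescence equivalency to triamterene.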
The nature of experiment [15]: qHTS assay to test for compound auto fluorescence at 535 nm (green) in HepG2 cell free culture (AID 720686).
Experiment [16] is described as follows: qHTS assay to test for compound auto fluorescence at 460 nm (blue) in HepG2 cells (AID 720687). An outline of the steps:
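HepG2 cells in MEM with 10% FBS, attached overnight at 37 C, were exposed to compound or DMSO for 1 hr at 37 C, 5% CO2. Blue fluorescence was read at 405/460 nm, with triamterene as reference fluorophore.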

A short description of experiment [17]: qHTS assay for small molecules that induce genotoxicity in human embryonic kidney cells expressing luciferase-tagged ATAD5 (AID 651632). Further: nearly all actives have a fitted effect of over 15% in size. An outline of the steps: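 ATAD5-luc HEK293T, 2,000 cells/well; cpd or DMSO pin-transferred; 16 hr, 37C/5% CO2; Amplite 30 min RT; luminescence.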
Experiment [18] in a line: qHTS assay for small molecule disruptors of the mitochondrial membrane potential - cell viability (AID 720634; calls by dose curve;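 further: human HepG2 liver cancer cells; series mostly up to about 83 µM; nearly all actives have a fitted effect of over 20% in size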). An outline of the steps: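 Cells: HepG2, 2,000/well, attached overnight. Compound 1 hr, 37 C/5% CO2. +m-MPI dye, +CellTiter-Glo 30 min RT. Readout: luminescence (ATP).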
The target of experiment [19] is Glucocorticoid receptor (Homo sapiens) (UniProt P04150). The experiment in a line: qHTS assay to identify small molecule antagonists of the glucocorticoid receptor (GR) signaling pathway (AID 720692; active means well fitted inhibition curve with a large enough effect in the signal ratio in the repeat runs, not every such curve was filed as active; the % refers to the signal ratio). The essentials:
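HeLa GR-bla cells; cmpd + dex 5 nM final, 18 h 37 C; LiveBLAzer B/G FRET substrate 2 h RT; fluorescence intensity read. Antagonist mode, qHTS.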

Experiment [20] shares this target. The experiment can be described thus: qHTS assay to identify small molecule agonists of the glucocorticoid receptor (GR) signaling pathway (AID 720691; active means well fitted activation curve with a large enough effect in the signal ratio in the repeat runs, not every such curve was filed as active; the % refers to the signal ratio). An outline of the steps: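 Fluorescence intensity from LiveBLAzer B/G FRET substrate (2 h, room temperature) reports beta-lactamase expression driven by the glucocorticoid response element in GR-bla HeLa cells after 18 h compound exposure at 37 C.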

Sequence of Glucocorticoid receptor (Homo sapiens) (P04150 whole entry, looked up): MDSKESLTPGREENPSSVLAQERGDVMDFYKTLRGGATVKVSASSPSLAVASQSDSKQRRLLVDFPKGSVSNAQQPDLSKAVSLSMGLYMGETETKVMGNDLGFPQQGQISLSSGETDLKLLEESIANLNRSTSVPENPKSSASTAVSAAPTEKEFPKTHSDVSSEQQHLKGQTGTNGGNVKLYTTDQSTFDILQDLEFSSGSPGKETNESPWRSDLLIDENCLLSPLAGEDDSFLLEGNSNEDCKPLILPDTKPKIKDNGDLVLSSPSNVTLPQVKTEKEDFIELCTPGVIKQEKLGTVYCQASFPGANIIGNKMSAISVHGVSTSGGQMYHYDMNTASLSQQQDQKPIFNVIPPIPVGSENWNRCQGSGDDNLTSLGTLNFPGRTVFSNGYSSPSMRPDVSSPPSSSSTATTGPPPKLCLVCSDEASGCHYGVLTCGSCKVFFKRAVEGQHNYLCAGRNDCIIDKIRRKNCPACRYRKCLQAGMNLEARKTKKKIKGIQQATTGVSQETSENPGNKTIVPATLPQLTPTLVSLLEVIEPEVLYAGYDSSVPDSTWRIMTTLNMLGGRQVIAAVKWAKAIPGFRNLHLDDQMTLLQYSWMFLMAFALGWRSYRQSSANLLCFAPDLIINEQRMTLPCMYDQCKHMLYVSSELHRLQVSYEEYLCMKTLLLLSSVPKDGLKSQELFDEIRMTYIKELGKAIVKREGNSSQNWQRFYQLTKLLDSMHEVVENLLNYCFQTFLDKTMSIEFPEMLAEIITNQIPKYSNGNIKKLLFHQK

In the case of `COc1cc(C=O)ccc1O`, the Potency entry in experiment [1], in [2], in experiment [3] and in experiment [4] was “inactive” each time. Besides, the call in experiment [5], in experiment [6], in [7], in [8], in [9] and in experiment [10] was inactive. Further, the call in experiment [11], in experiment [12], in [13], in experiment [14], in experiment [15] and in experiment [16] was inactive.

On to `Cc1cnc(NC(=O)C2=C(O)c3ccccc3S(=O)(=O)N2C)s1`, for which the Potency result in experiment [1], in experiment [17], in experiment [2], in experiment [18] and in experiment [19] was “inactive” each time. Besides, the result in [5], in experiment [6], in experiment [7], in experiment [8], in experiment [9] and in experiment [10] was inactive. In addition, the call in experiment [11], in experiment [12], in [13], in experiment [14], in experiment [15] and in [16] was inactive.

Regarding `CCCCCCCCOc1ccc(C(=O)c2ccccc2)c(O)c1`, the Potency result in experiment [1], in experiment [2], in experiment [3] and in [18] was “inactive” in each case. For the same compound, the Potency entry in experiment [4] was “inactive and 61.1 µM (active)”. Moreover, the compound was called inactive in experiment [5], in experiment [6], in [7], in experiment [8], in experiment [9] and in experiment [10]. Moreover, the compound was classed as inactive in experiment [11], in experiment [12], in experiment [13], in [14], in [15] and in experiment [16].

For the compound `CN(C)C=O`, the Potency entry in experiment [1], in experiment [17], in experiment [2] and in experiment [3] was “inactive” throughout. Also, the call in experiment [5], in experiment [6], in experiment [7], in [8], in experiment [9] and in [10] was inactive. Besides, the compound was classed as inactive in experiment [11], in experiment [12], in experiment [13], in experiment [14], in experiment [15] and in experiment [16].

In the case of `C=C(C)C(N)=O`, the Potency entry in experiment [1], in experiment [2], in [3], in [18] and in experiment [4] was “inactive” throughout. Moreover, the compound was called inactive in [5], in experiment [6], in experiment [7], in experiment [8], in experiment [9] and in experiment [10]. Besides, the compound was called inactive in experiment [11], in experiment [12], in [13], in experiment [14], in experiment [15] and in experiment [16].

Turning to `CO[C@H]1C=CO[C@@]2(C)Oc3c(C)c(O)c4c(O)c(c(/C=N/N5CCN(C)CC5)c(O)c4c3C2=O)NC(=O)/C(C)=C\C=C[C@H](C)[C@H](O)[C@@H](C)[C@@H](O)[C@@H](C)[C@H](OC(C)=O)[C@@H]1C`, the Potency entry in experiment [1], in experiment [2] and in experiment [18] was “inactive” each time. Moreover, the Potency was 23.7 µM (active) and 48.8 µM (active) and 39 µM (active) in experiment [3]; 10.6 µM (active) and 24.5 µM (active) and 11 µM (active) in experiment [4]. Besides, the result in [5], in experiment [6], in [7], in experiment [8], in [9] and in experiment [10] was inactive. Further, the compound was classed as inactive in [11], in experiment [12], in experiment [13], in [14], in experiment [15] and in [16].

For the compound `CC(C)Cc1ccc(C(C)C(=O)O)cc1` (stereo unspecified), the Potency entry in [1], in [2], in [3], in experiment [4], in experiment [20] and in experiment [19] was “inactive” in each case. Besides, the result in experiment [5], in experiment [6], in [7], in experiment [8], in experiment [9] and in experiment [10] was inactive. In addition, the compound was called inactive in [11], in [12], in experiment [13], in experiment [14], in [15] and in [16].

With `NC(=O)NO`, the Potency entry in [1], in experiment [2], in [3], in experiment [4], in [20] and in [19] was “inactive” in each case. Besides, the result in experiment [5], in experiment [6], in [7], in [8], in [9] and in experiment [10] was inactive. The result in experiment [11], in experiment [12], in experiment [13], in experiment [14], in [15] and in experiment [16] was inactive.
